FMDV antiviral – High Throughput Screening for Foot and Mouth Disease Virus Antivirals; Potency, µM (series often up to 57.9 µM), usual class: inhibitors; FMDV antiviral cell-based qHTS; 410,000 compounds, 1.2% hits; calls by dose curve; tested in HEK293T cells; further: read-out not given here; nearly all actives have a fitted effect of over 45% in size
HCMV inh – qHTS Assay for inhibitors of the human cytomegalovirus (HCMV); HFF cells, HCMV-luciferase reporter, 72 h; stronger effect = lower value; activity change, negative = inhibition, % at 57.5 µM; 410,000 compounds, 4.5% hits; in the data active means activity change below about -60%; inconclusive means no clear call, values can overlap the other calls; inactive means above about -39%
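After 16 h attachment at 37C, HFF cells received test compound and HCMV-luciferase (1 PFU/cell); reporter luminescence read 72 h later, data normalized against buffer-only and known inhibitor Salinomycin.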
MARV entry inh – qHTS for inhibitors of binding or entry into cells for Marburg Virus; Marburg virus pseudotyped entry inhibition, cell reporter; Potency, µM (top dose mostly 37.8 µM), hits mostly inhibitors; 300,000 compounds, 1.8% hits; calls by dose curve; tested in HEK293 cells
LASV entry inh – qHTS for Inhibitors of binding or entry into cells for Lassa Virus. Potency, µM (series often up to 37.9 µM), hits mostly inhibitors. 300,000 compounds, 1.2% hits. Lassa virus pseudotype entry inhibition, cell reporter; calls by dose curve; tested in HEK293 cells; further: nearly all actives have a fitted effect of over 50% in size
Numbers stand for hits; 0 = inactive; ? = inconclusive; - = not tested or not shown; ! = not confirmed by another sample. Hits are enriched below; roughly 6.2% of the tested compounds scored in any of these assays.

SMILES | FMDV antiviral | HCMV inh | MARV entry inh | LASV entry inh
Cc1cc(Br)ccc1OCCCCN1CCC(C)CC1 | 0 | -60 | ? | ?
CCN(CC)C(=O)COc1ccc(/C(C)=N/NC(=O)c2ccccc2-n2cccc2)cc1 | 0 | 0 | 0 | 0
Cc1ccc(S(=O)c2ccc([N+](=O)[O-])c3nonc23)cc1 (configuration not stated) | ? | -95 | - | -
COc1ccc(OC)c(NC(=O)CC2SC(=Nc3ccc(F)cc3)N(CCC3=CCCCC3)C2=O)c1 (configuration not stated) | 0 | 0 | ? | ?
Cc1ccc2nc(N/N=C/c3ccccc3C#N)nc(-c3ccccc3)c2c1 | 0 | ? | 12.6µM | ?
COc1ccc2cc3c(N)nn(C(=O)C4CCC(C(C)(C)C)CC4)c3nc2c1 (configuration not stated) | 0 | -79.4 | 0 | 0
COc1ccc(CC(=O)NNC(=S)Nc2ccccc2)cc1Cl | 0 | -70 | 0 | 0
CCOc1ccc(C(=O)N/N=C(\c2ccccc2)c2ccccn2)cc1 | 0 | -98.8 | ? | 7.08µM
Cc1ccc(Cl)c(OCC(=O)Nc2ccccc2C(=O)NC2CC2)c1 | 0 | -100 | - | -
C/C(=N\NC(=S)NCc1ccccc1)c1ccccc1 | 0 | 0 | ? | ?
CC(=O)C[C@H](O)CC(=O)[C@H]1OC(=O)CC/C=C\Cc2ccccc21 | 0 | -61 | - | -
O=C(/C=C/c1c(F)cccc1Cl)Nc1ncccn1 | 0 | 0 | 0 | 0
Cc1ccc(C(=O)C2CCN(CC(=O)N3CCN(c4ccc(F)cc4)CC3)CC2)cc1 | 0 | -69.5 | ? | 0
CC1=C(/C=C/C(C)=C/C=C/C(C)=C\CO)C(C)(C)CCC1 | 0 | - | - | -
CC(=O)C1=C(C)N(Cc2ccccc2)C(=O)N[C@H]1c1cccc(C(F)(F)F)c1 | 0 | -69 | 0 | 0
CC(C)=CCc1c2c(c3occ(-c4ccc(O)c(O)c4)c(=O)c3c1O)C=CC(C)(C)O2 | ? | 0 | ? | 16µM
O=C(CC1(c2cccc(F)c2)CC(=O)N(Cc2cccnc2)C1=O)N1CCCCCCC1 (configuration not stated) | 0 | - | - | -
CCN(CC)S(=O)(=O)c1cc(NC(=S)NC(=O)C2CCCC2)ccc1C | 0 | -72 | - | -
CCn1c(=O)cc(OCC(=O)NCc2ccccc2OC)c2ccccc21 | ? | 0 | 0 | 0
CCC(=O)Nc1nonc1-c1nc2ccccc2n1Cc1ccccc1 | 0 | 0 | 0 | 0
Cn1cc(CN2CCCC(C(=O)c3cc(F)ccc3F)C2)c2ccccc21 (configuration not stated) | 0 | 0 | 10µM | ?
COc1ccccc1NC(=O)C(=O)Nc1ccccn1 | - | 0 | ? | ?
NC(=O)C1CCCN(Cc2ccc3c(c2)CN(Cc2cn[nH]c2-c2ccc(F)cc2)CCO3)C1 (configuration not stated) | 0 | - | - | -
Cc1ccc(NC2(c3nnnn3-c3c(C)cccc3C)CCCCC2)cc1 | 0 | -74 | ? | ?
O=C(Cc1cccs1)NC1C(=O)N2C(C(=O)[O-])=C(C[n+]3ccccc3)CSC12 (configuration not stated) | - | - | 0 | ?
SMILES | FMDV antiviral | HCMV inh | MARV entry inh | LASV entry inh
O=C(C1CC1)N(CCc1ccccc1)Cc1nc2ccccc2c(=O)[nH]1 | 28.2µM | 0 | 0 | 0
O=C(c1ccc(Cl)cc1)c1c[nH]c(C(=O)NNc2ccccc2)c1 | 0 | 0 | ? | 14µM
Cc1ccc(S(=O)(=O)NC(=O)C2(C)CCN2C(=O)CC2CCCC2)nc1 (configuration not stated) | 0 | 0 | - | -
Cc1nnc(N2CCCC(C(=O)NCc3ccccc3)C2)c2nn(-c3ccccc3)c(C)c12 (configuration not stated) | 0 | 0 | - | 0
COc1cc(=O)n2c(c1C(=O)N(C)C(C)c1ccco1)CCN(C(=O)c1ccc(C(C)=O)cc1)CC2 (configuration not stated) | 0 | - | - | -
Cc1ccc(NC(=O)c2ccc(NCc3ccc(F)cc3)nc2)cc1 | 0 | -105 | 0 | 0
CCOc1ccc(C(CC(=O)O)NC(=O)c2ccco2)cc1OC (configuration not stated) | 0 | -100.5 | 0 | 0
CCc1c(C#N)c(SCCC(=O)Nc2ccc(F)cc2)nc2c1C(=O)CC(C)(C)C2 | 28µM | -96 | ? | ?
Cc1cc(C(C)(C)C)oc1C(=O)N(CC(=O)NC1CCCC1)c1ccc(F)cc1 | - | 0 | 0 | ?
COc1ccc(/C(C)=N/NC(=O)CNC(=O)/C=C\c2ccccc2)c(OC)c1 | 0 | -86 | - | -
COc1ccc(N2CCN(c3ncnc4onc(C)c34)CC2)cc1 | ? | -69 | - | 0
O=C(c1ccc(Cl)c(S(=O)(=O)N2CCCCCC2)c1)N1CCN(c2ccccn2)CC1 | 28.2µM | -81.2 | ? | ?
Cc1cc2c(cc1NS(=O)(=O)c1ccc(F)cc1)n(C)c(=O)c(=O)n2C | 0 | 0 | - | 0
COc1ccc(-c2cc(-c3ccccc3)c(C#N)c(S(C)=O)n2)cc1 (configuration not stated) | ? | -99 | ? | ?
C[C@H](NC(=O)c1nc[nH]c1C(=O)N1CCN(C(=O)OC(C)(C)C)CC1)C(=O)OC(C)(C)C | 0 | 0 | - | -
COc1ccc2c(c1)-c1nc(-n3ncc(C(=O)N(C)CCO)c3C3CC3)ncc1CC2 | 0 | - | - | -
CC(=O)OC[C@H]1O[C@H](C/C=N/OCC[C@@H]2C=C[C@H](OC(C)=O)[C@@H](COC(C)=O)O2)C=C[C@@H]1OC(C)=O | - | - | 0 | -
O=C(O)/C=C\c1cnc[nH]1 | - | - | 0 | -
N=C(N)N | 0 | - | - | -
O=C(c1cc(-c2ccccc2Cl)nc2ccc(Br)cc12)N1CCN(c2ccccn2)CC1 | ? | -90.2 | ? | ?
CSc1ccc(CCNC(=O)C2=C(C)C(=O)OC23CCCCC3)cc1 | 0 | 0 | 0 | ?
O=C(N/N=C(\Cc1ncc[nH]1)c1ccccc1)c1cccnc1 | 0 | ? | ? | ?
CCC(O)C1CCN(Cc2cn(Cc3ccccc3)nc2-c2cc3ccccc3o2)CC1 (configuration not stated) | 0 | -61 | - | -
Cn1c(=O)cc(OCC(=O)N2CCN(c3ccc(F)cc3)CC2)c2ccccc21 | 0 | 0 | 0 | 0
CCCn1c(SCC(=O)N2CC(=O)Nc3ccccc32)nc2ccccc21 | 0 | 0 | 0 | 0
Cn1c(NCC(O)c2ccccc2)nc2c1c(=O)n(Cc1ccc(Cl)c(Cl)c1)c(=O)n2C (configuration not stated) | 14.1µM | ? | ? | ?
C=C(C)C(O)/C=C/c1ccccc1OC (configuration not stated) | - | - | 0 | -
CCOC(=O)c1cccc(NC(=O)Cn2ncc3c4ccccc4n(Cc4ccccc4)c3c2=O)c1 | 0 | 0 | 0 | 0
Cc1ccc(C(=O)n2nc(C)c(S(=O)(=O)N3CCOCC3)c2C)cc1 | 0 | 0 | - | 0
CCCCOCC1CN(CCCC)S(=O)(=O)c2c(Oc3ccc(SC)c(C)c3)cccc2O1 (configuration not stated) | - | 0 | - | 0
